CSC inhib – blocks cancer stem cells; cancer stem cell-like cells viability, luminescence; 1.1% of 300,000 active; inhibition, % at 7.5 µM; AID 2717; in the data active means inhibition above about 75%; inconclusive means no clear call, values can overlap the other calls; tested in HMLE shEcad cells
Calb FLC – C. albicans growth modulation with fluconazole; C. albicans CaCi-2 (fluconazole-resistant clinical isolate) + fluconazole, Alamar Blue growth, 48 h; 0.57% of 300,000 active; growth inhibition, % (no concentration beside the values);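 active means growth inhibition above about 58% in most replicates, limit read from the data, passing the limit was not always enough; inconclusive means exactly half the replicates above a set limit; inactive means most replicates below a set limit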;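 further: all wells also contain fluconazole at 8 µg/ml as a sub-toxic cotreatment; 0% = median of DMSO wells and 100% = median of geldanamycin control wells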
SKKanGAS inh – SKKanGAS growth inhibition; S. pyogenes SKKanGAS, kanamycin growth, BacTiter-Glo, 6 h; 1.3% of 300,000 active; inhibition, % at 7.5 µM; AID 1662;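 active means mean replicate score, as percent of positive control median, at least 50; inconclusive means mean below 50 but one replicate at or above 50; inactive means mean and every replicate below 50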;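 further: strain carries kanamycin resistance gene driven by streptokinase promoter and grows in 40 µg/ml kanamycin; loss of luminescence reflects streptokinase promoter inhibition or plain growth inhibition; 0% = median of DMSO wells and 100% = positive control at its reference dose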
Mdm2 MdmX PPI – human Mdm2/MdmX binding inhibition. O15151+Q00987. SaOS-2 split-luciferase Mdm2/MdmX complementation, luminescence. inhibition, % at 8 µM. 3% of 330,000 active. AID 485346;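 active means inhibition of at least 50% at 8 µM in the primary screen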
Beta cell apopt – beta cell apoptosis inhibition | protection from apoptosis, % (no concentration beside the values) | INS-1E cytokine-induced death, ATP luminescence, 48 h; percent of positive-control rescue, neutral wells zero | 0.8% of 300,000 active | AID 435005;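 active means Every replicate reaches about 75%, or at least half do and their mean reaches it too, limit read from the data; inconclusive means At least half of replicates reach the limit but their mean does not; inactive means Under half of replicates reach the limit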;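 further: 0% = cytokine-treated negative control wells and 100% = positive control rescue; higher means more ATP so stronger rescue from cytokine killing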
MPTP block – blocks calcium-induced mitochondrial swelling | isolated mouse mitochondria, Ca2+ swelling absorbance, 30 min | inhibition, % at 10 µM | 1.4% of 360,000 active;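 active means inhibition of 50% or more, scaled per plate between neutral and stimulator controls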;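 further: 0% = DMSO wells given calcium and 100% = 1 mM EGTA wells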
Mdm2-MdmX conf – confirmation of human Mdm2/MdmX interaction inhibitors. inhibition, % at 8 µM. 55% of 10,000 active. shares compounds with Mdm2 MdmX PPI. Mdm2-MdmX binding, luminescent assay; in the data active means inhibition above about 40%
Full FLuc ctr – full-length luciferase inhibition in Mdm2/MdmX counter-screen; SaOS-2 full-length luciferase counterscreen, luminescence; 77% of 6,200 active; inhibition, % at 8 µM; shares compounds with Mdm2 MdmX PPI; AID 504607;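 active means mean inhibition at 8 µM reaching about 37%, which flags the compound as non-specific, limit read from the data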;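 further: p53-null SaOS-2 cells with luciferase driven by a doxycycline-inducible promoter; compound on cells about two nights before reading with doxycycline added after day one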
* marks the source's active call; other numbers are inactive results; ? = inconclusive; / = no result shown. Hits are enriched below; roughly 5.4% of the tested compounds scored in any of these assays.

SMILES | CSC inhib | Calb FLC | SKKanGAS inh | Mdm2 MdmX PPI | Beta cell apopt | MPTP block | Mdm2-MdmX conf | Full FLuc ctr
NC(=S)N/N=C\c1c(OCc2ccccc2Cl)ccc2ccccc12 | 28 | 34 | 50* | 53* | 37 | -1 | 5 | /
COc1ccc(C(=O)Nc2ccc(Oc3ncnc4sc(-c5ccccc5)cc34)cc2)cc1OC | 31 | 5 | 28 | 5 | 4 | 2 | / | /
Cc1c(C(=O)Nc2ccc(F)cc2)oc2ccc(S(=O)(=O)N3CC(C)CC(C)C3)cc12 (stereo unspecified) | 23 | 3 | 15 | 64* | 53 | 16 | 39 | 69*
Cc1nnnn1/C(=C\c1ccccc1)C(=O)OCC(=O)NC1CCCCC1 | 25 | -3 | 6 | 62* | -30 | 0 | 45* | 45*
Cc1onc(-c2ccccc2)c1C(=O)Nc1sc2c(c1C#N)CCC2 | / | 8 | 7 | 55* | / | 4 | 60* | 49*
CC(=O)N1c2ccccc2CCc2ccc(N)cc21 | -12 | -1 | 11 | 27 | 4 | -1 | / | /
COc1ccc(-c2oc3ccc(-c4ccc(OC)nc4)cc3c2C#CC2(O)CCCCC2)cc1 | / | 2 | 44 | 64* | 14 | 0 | 31 | /
O=C(Nc1ccccc1C(=O)NC1CCCCC1)c1ccccc1 | 36 | -6 | -4 | 11 | -1 | -2 | / | /
FC(F)(F)c1cccc(NC(=S)N(CCCN2CCCC2)Cc2cccn2Cc2ccc(Cl)cc2)c1 | 130* | -3 | -5 | 96* | 27 | 12 | 54* | 30
CNc1nc(-c2ccc([N+](=O)[O-])cc2)cs1 | 10 | -2 | 2 | -5 | -4 | -4 | / | /
Clc1ccc(Cn2ncc3c(NCc4ccco4)ncnc32)c(Cl)c1 | 60 | 5 | 13 | 74* | 24 | / | 66* | 31
Cc1ccc(/C=C2\SC(=S)N(CCCC(=O)Nc3cccnc3)C2=O)cc1 | 0 | -3 | 3 | 92* | / | 13 | 72* | 5
O=C(O)C(Cc1ccccc1)Nc1ccc([N+](=O)[O-])cc1[N+](=O)[O-] (stereo unspecified) | 11 | 56 | -2 | -8 | -3 | 3 | / | /
CCC(C)Nc1nc(-c2cccc(OC)c2O)nc2ccccc12 (stereo unspecified) | 60 | -5 | 7 | 35 | -11 | 38 | / | /
O=c1c2ccccc2nc2sc(Nc3cccc(Cl)c3)nn12 | -9 | / | / | 73* | 12 | 0 | -21 | /
O=C(Cc1cccs1)Nc1nc2c(s1)CCCC2 | -1 | -22 | 8 | 56* | 1 | 1 | 47* | 90*
Cc1ccc(C(C)C)c(OCC(=O)Nc2sc3c(c2C#N)CC(C)(C)NC3(C)C)c1 | 65 | -16 | 0 | 59* | 29 | 3 | 31 | 81*
COc1ccc(NC(=O)CSc2ccc(-c3ccco3)nn2)cc1OC | 3 | -2 | -6 | 19 | 0 | 0 | / | /
CN(C)S(=O)(=O)n1cc(/C=C(\NC(=O)c2ccccc2F)C(=O)N2CCOCC2)c2ccccc21 | 2 | ? | 3 | 10 | 7 | 1 | / | /
Brc1ccc(CNCCCSc2ncccn2)cc1 | -3 | 11 | -2 | 5 | -4 | 0 | / | /
CCn1cc(S(=O)(=O)Nc2ccccc2C(F)(F)F)cn1 | 1 | -5 | -4 | -16 | / | 0 | / | /
N=c1ccccn1CC(O)COc1ccccc1 (stereo unspecified) | -7 | -13 | -1 | 11 | -4 | 0 | / | /
CCCCCn1c(N)c(-c2nc3ccccc3o2)c2c([N+](=O)[O-])nn(C)c(=O)c21 | -18 | -49 | 0 | / | -9 | 2 | / | /
O=[N+]([O-])c1cccc(/C=N/Nc2cc(N3CCOCC3)ncn2)c1 | 3 | -3 | -4 | 59* | -11 | 4 | 33 | /
CN1C2CCC1/C(=C\c1ccccc1)C(=O)/C2=C\c1ccccc1 | 92* | 17 | 12 | 95* | -22 | 0 | 57* | 15
SMILES | CSC inhib | Calb FLC | SKKanGAS inh | Mdm2 MdmX PPI | Beta cell apopt | MPTP block | Mdm2-MdmX conf | Full FLuc ctr
Cc1ccc(Nc2nc(N)nc(CN3CCc4ccccc4C3)n2)cc1 | 3 | ? | 17 | 47 | / | -1 | / | /
O=C(N/N=C(\Cc1ncc[nH]1)c1ccccc1)c1ccncc1 | 79* | 8 | -3 | 67* | 101* | 0 | 63* | 30
CCOc1ccccc1CN1CCC(Oc2cccc(C(=O)NCCOC)c2)CC1 | -1 | -10 | 2 | 16 | -6 | 0 | / | /
CCOc1ccc(NC(=O)Nc2ccc(NC(C)=O)cc2)cc1 | -9 | -6 | 8 | -4 | -2 | 2 | / | /
COc1cc(OC)c(NC(=O)CCNC(=O)Cn2cnc3ccccc3c2=O)cc1Cl | / | 3 | -3 | 26 | -6 | -1 | / | /
Cc1ccc(Nc2ccccc2)nn1 | -1 | 3 | 16 | -3 | 0 | 2 | / | /
CCOC(=O)c1[nH]c(C)c(C(=O)c2cc(F)ccc2F)c1C | 60 | 3 | 0 | 59* | 16 | 0 | 56* | 76*
CS(=O)(=O)c1ccccc1C(=O)Nc1ccc(-c2nc3ccccc3[nH]2)cc1 | -3 | -3 | 1 | -58 | -3 | -1 | / | /
COc1ccc(-n2nc(C(=O)NCc3ccco3)c3c4ccccc4n(C)c3c2=O)cc1Cl | -1 | -3 | -1 | 57* | 5 | -2 | 1 | /
Cc1cc(N2CCN(Cc3cn(C)nc3-c3cccc(Cl)c3)CC2)cc(C)n1 | 42 | 17 | 3 | 61* | 3 | 2 | 62* | 43*
N#Cc1c(N)nc2c(c1-c1ccccc1)CCCC2 | -18 | 20 | -6 | 17 | -2 | 2 | / | /
Cc1nc(NC2=NCN(CCCN3CCOCC3)CN2)nc2c(C)cccc12 | 5 | / | / | 97* | 4 | 0 | 96* | 25
CCn1c2ccccc2c2cc(NC(=O)c3coc(=O)c(Br)c3)ccc21 | 66 | 0 | 8 | 74* | 36 | 8 | 32 | 38*
c1ccc(CNc2ncnc3c2cnn3Cc2ccccc2)cc1 | 48 | 5 | -6 | 58* | 24 | -1 | 55* | 70*
Cc1ccc(Nc2c(-c3ccccn3)nc3cc(C)ccn23)cc1 | 98* | ? | 101* | 92* | 103* | 5 | 89* | 55*

Compound activity (PubChem BioAssay)
